Measured values as given in PubChem BioAssay.

Tested on: XIP peptide (Xip251-270)
Assay: compounds binding XIP fragment 251-270 – biochemical, small-molecule microarray, fluorescence 635/667 nm, 0.5 µg/mL protein, primary screen (AID 1183)
Details: fluorescence 635 nm, higher = more signal

SMILES	composite z-score
CCCCCCc1nc(C2CC2)c(C)c2c1[Si](C(C)C)(C(C)C)OC2	-0.462
C[C@H]1C2[C@H](Cc3ccccc3)NC(=O)[C@]23C(=O)N[C@H](Cc2ccccc2)C(=O)N[C@@H](Cc2ccccc2)C(=O)NC/C=C\C/C=C/C3[C@@H]2O[C@]12C (stereo partly drawn)	-0.564
O=C1OCCC=C[C@H]2OC34C=CCN(Cc5ccccc5)C(=O)[C@H]3N(CCO)C(=O)[C@@H]4C12 (stereo partly drawn)	-1.24
C=CCN1C(=O)[C@@]2(Cc3ccccc3)N=C(c3ccc(OCCCO)cc3)O[C@H]2c2ccccc21	0.79
COCCOC(=O)N1C(=O)[C@@]2(c3cc(C#CCNC(N)=O)ccc31)[C@H](c1ccccc1OCCO)N1[C@H](c3ccccc3)[C@H](c3ccccc3)OC(=O)[C@H]1[C@@H]2C(=O)NC[C@H](O)c1ccccc1	0.8
CC(=O)NCCCC[C@@H]1NC(=O)[C@H]2C[C@@H](C(=O)NCCCCCCN(C)C)[C@@H](c3ccc(O)cc3)N2C1=O	0.832
CN1C(=O)C2C=CC(C(O)c3ccc(N(C)C)cc3)N(Nc3ccc([N+](=O)[O-])cc3[N+](=O)[O-])C2C1=O (stereo not drawn)	0.301

Tested on: not listed separately
Assay: blood-stage malaria parasite viability loss – strain 3D7, DAPI fluorescence, 100 nL, primary screen (AID 1184);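 note: parasites grown inside human red blood cells in medium with human serum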
Details: P. falciparum 3D7 growth, 3 d, higher = more signal

SMILES	z-score
C=CCNC(=O)[C@H]1[C@@H]2C(=O)O[C@@H](c3ccccc3)[C@@H](c3ccccc3)N2[C@@H](c2ccccc2OCCO)[C@]12C(=O)N(C(=O)OCCOC)c1ccc(C#CCNC(N)=O)cc12	-1.87
O=C1c2ccccc2[C@](Cc2ccccc2I)(C(=O)NCC(F)(F)F)[C@H](c2ccc(CO)cc2)N1Cc1ccccc1C(F)(F)F	0.121
Cc1ccc(N2C(=O)c3ccccc3[C@@H](C(=O)NCC(F)(F)F)[C@@H]2c2ccc(CO)cc2)nc1	-0.0188
[N-]=[N+]=NCc1ccccc1C[C@@]1(C(=O)N2CCOCC2)N=C(c2ccc(OCCCO)cc2)O[C@@H]1c1ccccc1N=[N+]=[N-]	-1.98
C=C(CCCC)/C(=C/C[C@@H](OC(=O)c1ccncc1)c1cccc(OCCO)c1)c1cc(C(=O)OC)ccc1OC	-3.09
C=C(CCCC)C(=O)CC[C@@H](OC(C)=O)c1ccccc1OCCO	-1.77
CCOC(=O)C1=CC[C@@H](c2ccc(-c3ccc(OCc4ccccc4)cc3)c(OC)c2)N(S(=O)(=O)c2ccc(C)cc2)[C@H]1c1ccccc1	-1.94
CC(C)[C@H]1NC(=O)[C@@]23C(=O)N[C@@H](Cc4ccccc4)C2[C@H](C)[C@@]2(C)O[C@H]2C3/C=C/C/C=C\CNC(=O)[C@H](C)NC1=O (stereo partly drawn)	-0.162
CC(=O)NCCCC[C@@H]1NC(=O)[C@H]2C[C@@H](C(=O)NCCCCCCN(C)C)[C@@H](c3cccc(OCCO)c3)N2C1=O	-0.0473
C/C(=N\O)C(=O)NCCCCCNC(=O)OCc1ccccc1	0.574
COCCOC(=O)N1C(=O)[C@@]2(c3cc(C#CC4=CCCCC4)ccc31)[C@H](C(=O)NC[C@H](O)c1ccccc1)[C@H]1C(=O)O[C@H](c3ccccc3)[C@H](c3ccccc3)N1[C@@H]2c1ccc(OCCO)cc1	-1.73
COCCOC(=O)N1C(=O)[C@@]2(c3cc(C#CC4(O)CCCCCC4)ccc31)[C@H](C(=O)N1CCCCCCC1)[C@H]1C(=O)O[C@H](c3ccccc3)[C@H](c3ccccc3)N1[C@@H]2c1ccc(O)cc1	-2.19
C=C(COC)/C(=C/C[C@@H](OC(C)=O)c1cccc(OCCO)c1)c1cc(C(=O)OC)ccc1OC	-2.56
C=CCC(OC(C)=O)[C@@H]1[C@@H](N(Cc2ccc(-c3cccc(C(F)(F)F)c3)o2)C(=O)Cc2ccc(F)cc2)c2cc(OCCCO)ccc2N1C(=O)c1ccc(-c2ccccc2)cc1 (stereo partly drawn)	-0.294
CC(C)[Si]1(C(C)C)O[C@@H](c2ccccc2)c2cc(C3CC3)nc(-c3ccc(Oc4ccccc4)cc3)c21	-1.45
Cc1ccc([C@@H]2CC=C(C(=O)O)[C@H](c3ccccc3)N2S(=O)(=O)c2ccc(C)cc2)cc1	-0.745
CCOC(=O)C[C@H]1[C@H](OC(=O)c2ccccc2-c2ccccc2)[C@@H](NC(=O)C2CCCCC2)c2cc(OCCCO)ccc2N1C(=O)c1ccccc1	-1.35
Cc1ccc(S[C@]2(C(=O)NCCCN(C)C)CC(=O)N(Cc3ccccc3)[C@@H]2c2ccc(CO)cc2I)cc1	0.0943

SMILES	z-score
CCCC=C(CCC)[C@@H](NC(=O)c1ccc(C(F)(F)F)cc1)c1ccccc1	-1.55
NC(=O)NCC#Cc1ccc2c(c1)[C@]1(C(=O)N2)[C@H](c2ccccc2OCCO)N2[C@H](c3ccccc3)[C@H](c3ccccc3)OC(=O)[C@H]2[C@@H]1C(=O)N1CCN(c2ncccn2)CC1	-2.34
C=C(CCCC)/C(=C/C[C@H](OC(=O)c1ccncc1)c1cccc(OCCO)c1)c1cc(C(=O)OC)ccc1OC	-3.26
CN1CCC(CCCO)=CC1C1CC1 (stereo not drawn)	-0.548
COc1ccc([Si](C)(C)[C@H]2[C@H](CC(=O)N(CCO)Cc3ccccc3)O[C@@]3(C(=O)N(C)c4ccccc43)[C@@H]2C)cc1	-0.134
CN1C2C=C(c3ccc(CO)cc3)C(C3C(=O)N(C(N)=O)C(=O)C32)C1c1cccs1 (stereo not drawn)	-1.65
O=C/C=C/c1ccccc1Cl	0.316
COCCOC(=O)N1C(=O)[C@@]2(c3cc(C#CCCO)ccc31)[C@H](C(=O)N1CCCCCCC1)[C@H]1C(=O)O[C@H](c3ccccc3)[C@H](c3ccccc3)N1[C@@H]2c1ccc(O)cc1	-0.303
C=C(/C(=C/C[C@@H](OC(=O)c1ccncc1)c1ccc(CO)o1)c1cnc2ccccc2c1)C(C)C	-0.599
COc1ccc(C(O)C2C=CC3C(=O)N(C)C(=O)C3N2N2CCCCC2)cc1OCc1ccccc1 (stereo not drawn)	-0.303
COC(=O)[C@@]1(Cc2ccc(OC)cc2)[C@H]2c3cc(C(=O)N(C)C)n(CCc4ccc(OC)c(Br)c4)c3C[C@H]2CN1C(=O)c1ccccc1	-1.28
CCCCCCc1nc(C2CC2)c(C)c2c1[Si](C(C)C)(C(C)C)OC2	-2.41
C[C@H]1C2[C@H](Cc3ccccc3)NC(=O)[C@]23C(=O)N[C@H](Cc2ccccc2)C(=O)N[C@@H](Cc2ccccc2)C(=O)NC/C=C\C/C=C/C3[C@@H]2O[C@]12C (stereo partly drawn)	-0.873
O=C1OCCC=C[C@H]2OC34C=CCN(Cc5ccccc5)C(=O)[C@H]3N(CCO)C(=O)[C@@H]4C12 (stereo partly drawn)	-1.92
C=CCN1C(=O)[C@@]2(Cc3ccccc3)N=C(c3ccc(OCCCO)cc3)O[C@H]2c2ccccc21	-1.92
COCCOC(=O)N1C(=O)[C@@]2(c3cc(C#CCNC(N)=O)ccc31)[C@H](c1ccccc1OCCO)N1[C@H](c3ccccc3)[C@H](c3ccccc3)OC(=O)[C@H]1[C@@H]2C(=O)NC[C@H](O)c1ccccc1	-1.84
CC(=O)NCCCC[C@@H]1NC(=O)[C@H]2C[C@@H](C(=O)NCCCCCCN(C)C)[C@@H](c3ccc(O)cc3)N2C1=O	-1.01
CN1C(=O)C2C=CC(C(O)c3ccc(N(C)C)cc3)N(Nc3ccc([N+](=O)[O-])cc3[N+](=O)[O-])C2C1=O (stereo not drawn)	0.985
